# From PubChem
# TROY NFkB inh – blocks TROY-dependent signaling in reporter cells. Q293 LMP1-TROYcd NF-kB luciferase reporter, 4 h. inhibition, % at 10 µM. actives 0.98% (n = 360,000). AID 1347056;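 active = compounds whose plate-normalised and pattern-corrected inhibition of the luciferase reporter signal at the single screening dose is 50% or more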
# MITF TRPM1 inh – MITF TRPM1 promoter inhibition in SK-MEL-5 cells; SK-MEL-5 TRPM1 promoter luciferase, 24 h; inhibition, % at 12.5 µM; actives 0.83% (n = 330,000); AID 488899;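 active = mean inhibition across replicates of 60% or more, whatever share of single replicates reaches that level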
# Peg3 prom inh – Peg3 promoter activity inhibition. HeLa PEG-Prom luciferase reporter, luminescence, overnight. inhibition, % at 20 µM. actives 1.7% (n = 360,000). AID 588405;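 active = inhibition of at least 50% at 20 µM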
# HIF-2a block – HIF-2a inhibition. 786-0 RCC cells HIF-2a reporter, luciferase luminescence, overnight. actives 0.72% (n = 360,000). AID 624352. inhibition, % at 18.8 µM;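 active = inhibition of the luminescence signal of 40% or more relative to plate controls, in a single-dose primary screen at 18.75 µM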
# TWEAK-Fn14 inh – blocks TWEAK-Fn14 interaction in a reporter cell assay | TWEAK-stimulated Fn14 reporter cells, luciferase luminescence, 8 h | inhibition, % at 10 µM | actives 2% (n = 360,000); in the data active = inhibition above about 50%
# LMP1 NFkB inh – reduces LMP1-driven NF-kappaB luciferase signal; actives 0.69% (n = 350,000); inhibition, % at 12.5 µM; LMP1-induced NF-kappaB luciferase reporter cells, luminescence; in the data active = inhibition above about 41%;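 also: 0% = neutral control wells and 100% = reference inhibitor control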
# * = called active by the depositor; . = no result given. This is a sample that favours compounds with a hit; in the whole collection about 4% have one here.
SMILES,TROY NFkB inh,MITF TRPM1 inh,Peg3 prom inh,HIF-2a block,TWEAK-Fn14 inh,LMP1 NFkB inh
COc1cccc2cc(C(=O)OCC(=O)NCc3ccc4c(c3)OCO4)c(=O)oc12,-50,-42,-233,-178,-20,-38
Cc1ncc(CO)c(/C=N/NC(=S)Nc2ccc(F)cc2)c1O,-8,11,18,13,-3,20
COc1ccccc1C(=O)N(CCC1CCCN1C)c1nc2ccccc2s1 (stereo not given),89*,-3,-30,15,101*,2
Cc1ccccc1C(=O)Nc1ccc(S(=O)(=O)N2CCCC2)cc1,-4,.,-5,-19,7,-2
Cc1sc(NC(=O)/C=C/c2ccc3c(c2)OCO3)nc1-c1ccccc1,27,21,-41,-54,88*,6
CNC(=O)c1c(O)c2cccc3c2n(c1=O)CC3,.,-20,23,-22,53*,4
CC(=O)Nc1ccc2c(c1)nc(C)n2Cc1ccccc1,-11,7,4,15,-1,7
[O-][N+]1=c2ccc(Nc3ccccc3)cc2=NC12CCCCC2,-19,61*,104*,-17,36,36
COc1ccc(/C=C2\COc3ccccc3C2=O)cc1OC,-2,8,95*,-10,54*,2
Cc1ccc(OCc2csc(N)n2)cc1,-36,-50,-237,-211,-11,-19
Cc1cc([N+](=O)[O-])c2ccccc2c1NS(=O)(=O)c1ccccc1,32,-9,26,4,31,0
O=C1NC(=Nc2ccc(Cl)cc2)/C(=C/c2ccco2)S1,-29,0,63*,-16,3,10
Nc1c(N(CCC2=CCCCC2)C(=O)CCCOc2ccccc2)c(=O)[nH]c(=O)n1Cc1ccccc1,-3,12,13,11,16,0
CCCc1nc2c(C)cc(C)cc2c(N)c1CC,3,-1,-9,9,-10,-6
COc1cc2c(c(OC)c1OC)-c1ccc(N(C)CC(OC)OC)c(=O)cc1[C@@H](NC(C)=O)CC2,21,73*,3,26,16,-11
CC(C)(C)OC(=O)N1CCC(NC(=O)c2nc[nH]c2C(=O)NCc2ccccc2)CC1,-25,11,-6,-12,-2,-1
O=C(Nc1nc2c(F)cc(F)cc2s1)C1CCN(C(=O)c2ccc(F)cc2)CC1,-19,-63,-210,-192,-6,-6
Oc1cc(NCc2cccnc2)ccc1-c1nc2ccccc2o1,-38,-60,-349,-327,103*,-29
O=C(CN1CCN(C(c2ccccc2)c2ccccc2)CC1)N1CCOCC1,-4,-4,8,4,3,-20
O=P1(NC2CCCCC2)OCC2(CO1)COP(=O)(NC1CCCCC1)OC2 (stereo not given),13,-11,11,16,-21,7
O=C(Nc1ccc(Cl)c(S(=O)(=O)N2CCOCC2)c1)c1ccc(OCC2CCCO2)cc1 (stereo not given),77*,72*,103*,-8,99*,17
Cc1cccc(C)c1-n1c(C)cc(/C=N\Nc2ccc([N+](=O)[O-])cn2)c1C,.,-19,-43,-24,80*,1
O=C(c1ccccc1Cl)N(C(=O)c1ccccc1Cl)c1nccc(-c2cccs2)n1,67*,3,-83,-27,77*,23
O=C1C(Nc2ccc(O)cc2)=C/C(=N/S(=O)(=O)c2cccs2)c2ccccc21,58*,108*,106*,40*,95*,96*
CCCCn1c(N)c(N(CCOC)C(=O)c2cccc(S(=O)(=O)N(CC)c3ccccc3)c2)c(=O)[nH]c1=O,-9,4,13,12,2,0
SMILES,TROY NFkB inh,MITF TRPM1 inh,Peg3 prom inh,HIF-2a block,TWEAK-Fn14 inh,LMP1 NFkB inh
Cc1ccc(C(=O)CCS(=O)(=O)c2ccc(F)cc2)cc1,3,-4,60*,7,4,5
Cc1cccc(NC(=O)c2nc[nH]c2C(=O)N2CCN(C(=O)OC(C)(C)C)CC2)c1,2,-5,16,-3,-18,12
Cc1ccc2oc(NC3=NC4(CCCC4)C4=C(CCCC4=O)N3)nc2c1,9,.,17,5,52*,.
CC(=O)Nc1ccc(NC2=CC(=O)c3ccccc3C2=O)cc1,-10,42,-188,-159,1,-10
NC(=O)c1c(NC(=O)c2ccccc2)sc2c1CCc1ccccc1-2,-30,-41,-250,-290,56*,-51
Cc1cccc(-c2n[nH]nc2C2=CC(=O)CC(C)(C)C2)c1,1,.,19,-3,8,3
O=[N+]([O-])c1ccc(NCCOc2ccccc2Cl)nc1,-34,.,-78,-158,51*,-4
COc1ccccc1Nc1cc(C)nc2c(C)ccc([N+](=O)[O-])c12,2,1,25,34,-23,2
COC(=O)c1cnn(-c2nc(OC)cc(OC)n2)c1C,-4,-12,-5,2,14,5
Cc1c(OCC(=O)N(C)c2ccccc2)ccc2c3c(c(=O)oc12)CCC3,-15,-13,-24,-16,-4,-16
O=c1cc(-c2ccccc2Cl)oc2c([N+](=O)[O-])c(O)cc(O)c12,52*,10,98*,-11,96*,17
CCOC(=O)c1ccc(NC2=CC(=O)C(=O)c3ccccc32)cc1,-2,75*,116*,-33,19,-17
c1coc(CN(Cc2cccs2)Cc2nnnn2C2CCCCC2)c1,10,8,-21,-9,51*,-9
Cc1nc2cc(NCc3nc4ccccc4n3Cc3ccccc3)ccc2n1C,87*,-38,-40,-12,90*,-4
O=C(CCN1C(=O)/C(=C/c2ccccc2)SC1=S)NNC(=O)c1ccncc1,2,-5,1,13,-15,-4
CCOC(=O)C(=CNc1cc(Cl)c(-c2ccco2)c(Cl)c1)C(=O)OCC,18,-6,-5,-15,-25,13
CC(C)NC(=O)CSc1ccccc1C(=O)NNC(=O)Cn1ccc(C(F)(F)F)n1,-3,10,6,14,5,-10
COc1cccc(Nc2nc(C(N)CCc3ccccc3)cs2)n1 (stereo not given),18,.,109*,10,8,.
COc1ccccc1CNc1nc2cc(-c3ccc(OC)c(OC)c3)sc2c(=O)n1C,44,.,-4,-35,77*,.
Cc1nnc(N2C(=O)C(=O)/C(=C(\O)c3ccc4c(c3)CC(C)O4)C2c2ccccc2)s1 (stereo not given),57*,-22,17,-43,35,-6
